For 33 compounds, activity change, negative = inhibition, outcome and Potency results are on record in PubChem BioAssay (NCATS).

Values without a mark were called inactive. Results filed as inconclusive are left out. Entries that show only a call come without a potency. Activity calls are given as the source filed them. Unless noted, calls come from the whole dose curve; as a rule, active = well fitted curve in the direction sought with a large enough effect; inconclusive = small, poorly fitted or top-dose-only effect, or another doubt; inactive = no such curve, though single readings can be large; an effect the other way counts as inactive or inconclusive.

Test [1] deals with Rap guanine nucleotide exchange factor 4 (Homo sapiens) (UniProt Q8WZA2). Kind of test: Confirmatory qHTS for antagonist of cAMP-regulated guanine nucleotide exchange factor 4 (EPAC2) (AID 1645885; note: nearly all actives have a fitted effect of over 25% in size). (Quantitative high-throughput screening tests each substance at several concentrations.)
Chain of Rap guanine nucleotide exchange factor 4 (Homo sapiens) (Q8WZA2 whole entry, looked up): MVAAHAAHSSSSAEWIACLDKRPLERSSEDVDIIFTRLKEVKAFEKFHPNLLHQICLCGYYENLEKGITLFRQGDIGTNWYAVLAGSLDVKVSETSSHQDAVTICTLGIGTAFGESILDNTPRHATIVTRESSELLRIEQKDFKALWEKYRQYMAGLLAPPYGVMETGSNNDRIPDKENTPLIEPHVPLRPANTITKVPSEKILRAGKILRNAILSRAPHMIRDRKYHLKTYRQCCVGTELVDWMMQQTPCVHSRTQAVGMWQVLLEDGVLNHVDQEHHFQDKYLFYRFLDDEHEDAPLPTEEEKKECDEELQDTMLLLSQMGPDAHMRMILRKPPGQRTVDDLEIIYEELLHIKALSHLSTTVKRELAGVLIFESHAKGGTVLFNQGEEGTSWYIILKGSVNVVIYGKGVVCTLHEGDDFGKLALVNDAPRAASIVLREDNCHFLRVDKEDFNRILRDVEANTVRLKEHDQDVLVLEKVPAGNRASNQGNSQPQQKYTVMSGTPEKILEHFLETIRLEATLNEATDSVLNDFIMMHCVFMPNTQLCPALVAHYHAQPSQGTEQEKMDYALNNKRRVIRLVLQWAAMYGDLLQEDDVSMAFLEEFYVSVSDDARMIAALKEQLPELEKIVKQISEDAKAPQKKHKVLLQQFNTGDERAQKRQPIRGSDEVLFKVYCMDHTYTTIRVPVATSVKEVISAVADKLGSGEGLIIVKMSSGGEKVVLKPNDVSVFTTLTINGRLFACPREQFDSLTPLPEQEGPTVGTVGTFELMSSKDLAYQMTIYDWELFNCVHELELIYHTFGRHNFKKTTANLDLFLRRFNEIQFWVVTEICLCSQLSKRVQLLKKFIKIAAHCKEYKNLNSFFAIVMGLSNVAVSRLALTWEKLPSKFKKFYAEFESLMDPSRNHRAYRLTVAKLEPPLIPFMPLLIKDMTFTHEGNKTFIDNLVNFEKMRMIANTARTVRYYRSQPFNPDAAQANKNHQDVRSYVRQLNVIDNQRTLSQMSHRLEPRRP
Test [2] has as its target Rap guanine nucleotide exchange factor 3 (Homo sapiens) (UniProt O95398). The test is described as follows: Counterscreen qHTS for antagonist of cAMP-regulated guanine nucleotide exchange factor 3 (EPAC1) (AID 1645888).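 Note: fluorescence loss as bound BODIPY-GDP is released from Rap1B.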 In outline: (§1)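 Rap1B-BODIPY-GDP 250 nM + GDP 50 uM; cpds 7-pt, final 9.74 nM–152 uM (activator mode) or from 7.32 nM upwards (inhibitor mode); RT; FI 480/540 nm at 5 and 30 min, then ± cAMP, reread.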
(Counterscreens check selectivity or assay interference.)

Test [3] shares this target. Kind of test: Counterscreen qHTS for agonist of cAMP-regulated guanine nucleotide exchange factor 3 (EPAC1) (AID 1645889). Note: nearly all actives have a fitted effect of over 40% in size. In outline: as §1
A short description of test [4]: NCATS anti-infectives library activity on HEK293 viability as a counter-qHTS vs the C. elegans viability qHTS (AID 1745854).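 Note: HEK293 cells exposed to compounds for 24 hr before the viability read.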 In outline: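 Counter-screen for cytotoxicity: HEK293, 24 hr, 37C, compounds up to 41.7 uM final (a dilution series, 1:5). Readout CellTiter-Glo luminescence, 10 min RT. Digitonin control, 83.3 uM final.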
The target in test [5] is Glutathione peroxidase 1 (Homo sapiens) (UniProt P07203). The test is described as follows: Primary qHTS Assay for Inhibitors of Recombinant Selenoprotein Glutathione Peroxidase 1 (GPX1) (AID 1845191). Note: nearly all actives have a fitted effect of over 65% in size. In outline: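 NADPH consumption tracked by fluorescence at 340/450 nm between t=0 and t=15 min, room temperature. Final mix: 10 nM GPX1, 100 nM glutathione reductase, 1 mM GSH, 0.5 mM NADPH, 0.5 mM cumene hydroperoxide, 0.01% BSA; 30 min compound–enzyme preincubation.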
Chain of Glutathione peroxidase 1 (Homo sapiens) (P07203 whole entry, looked up): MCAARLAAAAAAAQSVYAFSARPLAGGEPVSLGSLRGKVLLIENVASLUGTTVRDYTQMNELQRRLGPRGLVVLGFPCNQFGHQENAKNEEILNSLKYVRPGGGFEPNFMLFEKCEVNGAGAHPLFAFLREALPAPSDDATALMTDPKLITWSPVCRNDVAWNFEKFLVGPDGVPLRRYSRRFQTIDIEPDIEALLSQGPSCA

Test [6] addresses Phospholipid hydroperoxide glutathione peroxidase GPX4 (Homo sapiens) (UniProt P36969). Kind of test: Primary qHTS Assay for Inhibitors of Recombinant Selenoprotein Glutathione Peroxidase 4 (GPX4) (AID 1845192). For activity change, negative = inhibition: series mostly up to about 50 µM. Note: nearly all actives have a fitted effect of over 65% in size. In outline:
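NADPH consumption followed by fluorescence at 340/450 nm, t=0 and after 15 min at room temperature. Reaction started with cumene hydroperoxide (0.5 mM final) after 30 min compound–GPX4 preincubation; final 200 nM GPX4, 100 nM GR, 1 mM GSH, 0.5 mM NADPH.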

Test [7] has as its target Luciferin 4-monooxygenase (Photinus pyralis) (UniProt P08659). The test is described as follows: Primary firefly luciferase (FLuc) qHTS assay for identification of artifact compounds. (AID 1845220). For activity change, negative = inhibition: series mostly up to about 54 µM. Note: nearly all actives have a fitted effect of over 60% in size. Note: potency is the fitted concentration of half-maximal effect. In outline:
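FLuc 10 nM; luciferin 10 uM; ATP 10 uM; Tris-acetate pH 7.6, Mg-acetate 10 mM; 15 min RT preincubation; 5 min reaction; luminescence.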

A short description of test [8]: Primary fluorescence-based thiol-reactive (MSTI) qHTS assay for identification of artifact compounds. (AID 1845221).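 Note: series mostly up to about 54 µM; thiol-reactive compounds lower the probe fluorescence signal; nearly all actives have a fitted effect of over 65% in size.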 In outline:
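Probe: MSTI 4 uM, PBS pH 7.4, 2% DMSO. Incubation 1 h, RT, light-protected. Readout fluorescence 525/598 nm.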

Test [9] has as its system Nanoluciferase (engineered Oplophorus gracilirostris luciferase). The test is described as follows: Primary Nanoluciferase (NLuc) qHTS assay for identification of artifact compounds. (AID 1845222).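 Note: NLuc secreted into diluted conditioned medium of S16 cells; series mostly up to about 54 µM.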 In outline:
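NLuc from S16 cell medium (1:55) plus test compounds, 15 min, room temperature. Luminescence after Nano-Glo (1:100) addition, 5 min.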

Test [10] concerns the target Metallo-beta-lactamase type 2 (Klebsiella pneumoniae) (UniProt C7C422). Kind of test: qHTS to identify inhibitors of the New Delhi Metallo-beta-lactamase (NDM): assay validation screen against the NCATS LOPAC Collection (AID 1794843).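 Note: nitrocefin turnover by NDM-1 measured as 485 nm absorbance at plateau; series mostly up to about 38 µM.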 In outline: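 Nitrocefin hydrolysis (50 uM substrate stock) by NDM-1, 2 nM final, was followed by 485 nm absorbance after compound preincubation; buffer was 50 mM HEPES pH 7.0, 1 uM ZnSO4, 0.01% Tween20.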

Test [11] in a line: NCATS anti-infectives library activity on the primary C. elegans qHTS viability assay (AID 1745855; calls by dose curve; note: potency is the fitted concentration of half-maximal effect). In outline: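 GFP read-out by 488 nm laser cytometry at day 0, 3 and 7, gated on object perimeter, area and peak intensity, scored viability of PE254-GFP-FLuc worms exposed to compound in S medium with bacterial capsules at 21 °C.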
A short description of test [12]: Viability counterscreen for antagonist of constitutive androstane receptor (CAR) against the NCATS DSHEA and TCM libraries (AID 1794837).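 Note: compound exposure lasted 24 h before viability reading.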 In outline: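 Counterscreen performed in a 1536-well qHTS format using HepG2-CYP2B6-hCAR cells; samples titrated in the presence of 48 uM CITCO, with viability measured fluorometrically (405/540 nm) after 24 h.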
Test [13] can be described thus: Viability counterscreen for agonist of constitutive androstane receptor (CAR) against the NCATS DSHEA and TCM libraries (AID 1794838).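 Note: cells exposed to compound for 24 h.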 In outline:
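Multiplexed counterscreen: after 24 h compound exposure with 0.75 uM PK11195, HepG2-CYP2B6-hCAR viability was quantified fluorimetrically (CellTiter-Fluor, 405/540 nm) prior to the ONE-Glo luciferase read.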

Test [14] deals with Nuclear receptor subfamily 1 group I member 3 (Homo sapiens) (UniProt Q14994). Kind of test: Primary qHTS for agonist of constitutive androstane receptor (CAR) against the NCATS DSHEA and TCM libraries (AID 1794839).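 Note: HepG2 cells expressing human CAR with a CYP2B6 reporter plus PK11195 antagonist; luciferase reporter luminescence read with ONE-Glo.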 In outline: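 Concentration–response screen in HepG2-CYP2B6-hCAR cells under 0.75 µM PK11195; 24 h exposure; luminescent reporter signal with multiplexed fluorescent viability.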
Chain of Nuclear receptor subfamily 1 group I member 3 (Homo sapiens) (Q14994 whole entry, looked up): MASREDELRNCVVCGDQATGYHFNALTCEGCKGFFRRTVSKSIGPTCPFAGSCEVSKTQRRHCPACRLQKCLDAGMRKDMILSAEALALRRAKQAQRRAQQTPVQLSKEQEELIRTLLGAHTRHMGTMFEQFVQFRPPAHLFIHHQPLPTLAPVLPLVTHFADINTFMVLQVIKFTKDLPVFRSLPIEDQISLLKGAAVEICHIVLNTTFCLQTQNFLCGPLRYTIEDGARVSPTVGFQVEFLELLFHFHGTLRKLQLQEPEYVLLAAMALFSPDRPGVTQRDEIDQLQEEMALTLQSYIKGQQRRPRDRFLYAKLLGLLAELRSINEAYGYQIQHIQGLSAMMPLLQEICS

Test [15] can be described thus: HepG2 viability counterscreen (readout 2: ATP content) against the NCATS DSHEA and TCM libraries (AID 1794840).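 Note: HepG2 cells exposed to substances for about 24 h.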 In outline:
(§2)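 After HepG2 cells attach for ~4 h, substances are added and incubated ~24 h at 37C, 5% CO2. GF-AFC fluorescence then CellTiter-Glo luminescence give protease and ATP readouts.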

Test [16] is described as follows: HepG2 viability counterscreen (readout 1: protease activity) against the NCATS DSHEA and TCM libraries (AID 1794841).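 Note: cells exposed to compounds for about 24 h before the protease read.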 In outline: as §2

Chain of Phospholipid hydroperoxide glutathione peroxidase GPX4 (Homo sapiens) (P36969 whole entry, looked up): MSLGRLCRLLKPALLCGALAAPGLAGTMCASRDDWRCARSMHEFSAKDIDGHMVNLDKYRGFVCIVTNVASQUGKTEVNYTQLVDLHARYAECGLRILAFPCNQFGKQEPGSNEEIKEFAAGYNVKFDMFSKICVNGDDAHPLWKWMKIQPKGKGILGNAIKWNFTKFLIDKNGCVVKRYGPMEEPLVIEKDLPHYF
Chain of Rap guanine nucleotide exchange factor 3 (Homo sapiens) (O95398 whole entry, looked up): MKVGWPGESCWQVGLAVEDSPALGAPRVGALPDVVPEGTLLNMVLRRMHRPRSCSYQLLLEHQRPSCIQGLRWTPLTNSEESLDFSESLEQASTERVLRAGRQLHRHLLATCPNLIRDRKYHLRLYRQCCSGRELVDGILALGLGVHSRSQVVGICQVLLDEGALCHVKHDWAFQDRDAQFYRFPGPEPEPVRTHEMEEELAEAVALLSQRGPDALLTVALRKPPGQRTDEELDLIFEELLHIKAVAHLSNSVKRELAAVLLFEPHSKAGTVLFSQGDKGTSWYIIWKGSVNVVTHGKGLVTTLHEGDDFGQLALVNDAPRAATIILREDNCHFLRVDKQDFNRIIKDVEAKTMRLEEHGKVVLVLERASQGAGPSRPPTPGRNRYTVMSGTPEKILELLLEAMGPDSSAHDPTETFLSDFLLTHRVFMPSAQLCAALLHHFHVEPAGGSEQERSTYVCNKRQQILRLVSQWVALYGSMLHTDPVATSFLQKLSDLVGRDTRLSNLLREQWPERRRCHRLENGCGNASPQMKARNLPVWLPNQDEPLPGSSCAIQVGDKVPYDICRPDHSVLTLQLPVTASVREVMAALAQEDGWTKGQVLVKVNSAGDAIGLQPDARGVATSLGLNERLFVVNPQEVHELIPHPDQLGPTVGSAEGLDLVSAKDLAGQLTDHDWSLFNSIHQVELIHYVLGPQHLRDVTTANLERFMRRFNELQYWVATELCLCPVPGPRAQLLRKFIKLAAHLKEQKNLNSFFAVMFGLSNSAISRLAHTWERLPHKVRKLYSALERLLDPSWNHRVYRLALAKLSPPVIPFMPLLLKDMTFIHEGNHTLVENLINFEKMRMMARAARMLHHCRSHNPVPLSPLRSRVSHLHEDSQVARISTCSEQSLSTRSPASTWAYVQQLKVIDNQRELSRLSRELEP
Chain of Metallo-beta-lactamase type 2 (Klebsiella pneumoniae) (C7C422 whole entry, looked up): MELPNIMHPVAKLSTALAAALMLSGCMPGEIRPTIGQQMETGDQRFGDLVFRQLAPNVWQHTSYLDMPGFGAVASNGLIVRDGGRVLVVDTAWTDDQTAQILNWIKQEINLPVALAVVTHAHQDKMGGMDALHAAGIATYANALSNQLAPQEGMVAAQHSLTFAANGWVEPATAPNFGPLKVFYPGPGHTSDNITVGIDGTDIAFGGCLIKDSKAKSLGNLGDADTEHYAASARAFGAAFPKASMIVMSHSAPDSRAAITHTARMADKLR

`NC(=O)c1nnn(Cc2cc(Cl)c(C(=O)c3ccc(Cl)cc3)c(Cl)c2)c1N`: in test [1], the activity change, negative = inhibition was -14.9% [at 12.7 µM]. The call in test [2] and in test [3] was inactive.
For `CCOC(=O)c1c(CSc2ccccc2)n(C)c2cc(Br)c(O)c(CN(C)C)c12`, the result in test [4] was inactive. In addition, the Potency entry in test [5] is “inactive”.
Regarding `O=C(O)c1nc(=O)[nH]c(=O)[nH]1`, the call in [4] was inactive. Further, in [5], the Potency entry was “inactive”. Also, the activity change, negative = inhibition in test [6] was 4.26% [at 0.409 µM].
For `NC[C@H]1O[C@H](O[C@@H]2[C@@H](O)[C@@H](O[C@H]3O[C@H](CO)[C@@H](O)[C@H](N)[C@@H]3O)[C@H](N)C[C@@H]2N)[C@H](O)[C@@H](O)[C@H]1O`, the Potency entry in [5] is “inactive”.
Still for that read-out and setting: the entry for `Cc1cc(OCCCS(C)(=O)=O)cc(C)c1-c1cccc(COc2ccc3c(c2)OC[C@H]3CC(=O)O)c1` is “inactive”.
Regarding `CNC(=O)c1c(-c2ccc(F)cc2)oc2cc(N(CCO)S(C)(=O)=O)c(C3CC3)cc12`, the outcome in test [4] was inactive. Moreover, the Potency entry in test [5], in [7] and in test [8] was “inactive” in each case.
Turning to `COc1ccc(-c2nc3ccc(C4=NNC(=O)CC4C)cc3[nH]2)cc1` (stereo unspecified), in test [4], the compound was called inactive. Moreover, the Potency entry in test [5] and in test [8] was “inactive” in each case. In addition, in [7], the Potency is 10.7 µM (active).
As for `NCc1c[nH]c(=S)n1[C@H]1CCc2c(F)cc(F)cc2C1`, the Potency entry in [5] is “inactive”.
Take `C[C@@]1(c2cc(-c3cncnc3)c(F)cc2F)CCSC(N)=N1`: the outcome in test [4] was inactive. The Potency result in [5], in test [6], in [7], in [8] and in test [9] was “inactive” each time.
Turning to `CCOC(=O)[C@@H](N)CCC(=O)N[C@@H](CSCc1ccccc1)C(=O)N[C@@H](C(=O)OCC)c1ccccc1`, the Potency result in test [5] is “inactive”.
The same measure, in the same setting: the result for `CCC[C@H](Nc1nc(-c2ccc(NC(=O)NCC)c(OC)c2)ncc1C)c1cccnc1` reads “inactive”.
As to `C=CCc1cccc(C=NNC(=O)CN2CCN(Cc3ccccc3)CC2)c1O`, in test [10], the call was inactive. The Potency entry in test [5] and in [6] was “inactive” throughout.
Turning to `Cc1cc(NC(=O)Nc2ccc(N(C)C)cc2)c2cc(F)cc(F)c2n1`, the Potency result in [5] was “inactive”.
Still for that read-out and setting: the entry for `O=C(O)C1=CC(O)C(O)[C@H](O)C1` (stereo partly specified) is “inactive”.
The same measure, in the same setting: the result for `COc1ccc(-c2oc3c(CC=C(C)C)c(O)cc(O)c3c(=O)c2O)cc1` reads “inactive”.
On the same count and under the same terms, the entry for `C[C@H]1COC2=C1C(=O)C(=O)c1c2ccc2c1CCCC2(C)C` is “inactive”; for `COc1cc2ncn(-c3cc(OCc4ccccc4S(C)(=O)=O)c(C#N)s3)c2cc1OC` it is “inactive”.
`Clc1ccc(COC(Cn2ccnc2)c2ccc(Cl)cc2Cl)c(Cl)c1` (stereo unspecified): the Potency result in test [5] was “inactive”.
Still for that read-out and setting: the result for `CNC(=O)c1cc(COc2nnc(Nc3ccc(Cl)cc3)c3ccoc23)ccn1` reads “inactive”; that for `O=C(Nc1cccc(Cl)c1)Nc1ncc(CCNc2ncnc3ccsc23)s1`, “inactive”; that for `COc1cccc(OC)c1-c1cc(C(=O)NC2(C(=O)O)C3CC4CC(C3)CC2C4)nn1-c1ccnc2cc(Cl)ccc12` (stereo unspecified), “inactive”.
Still for that read-out and setting: the result for `COc1cc2c(cc1OC)CC(=O)N(CCCN(C)C[C@H]1Cc3cc(OC)c(OC)cc31)CC2` reads “inactive”.
On the same count and under the same terms, the result for `O=C(NC[C@H](O)CO)c1ccncc1Nc1ccc(I)cc1F` reads “inactive”; that for `O=C(O)CCC=CCC[C@@H]1[C@H](N2CCCCC2)[C@@H](O)C[C@@H]1OCc1ccc(-c2ccccc2)cc1`, “inactive”.
As to `C[C@H](CCC(=O)O)[C@H]1CC[C@H]2[C@H]3[C@@H](CC[C@]12C)[C@@]1(C)CC[C@@H](O)C[C@H]1C[C@@H]3O`, the Potency result in test [5] was “inactive”.
With `CC(=O)Nc1cccc(-n2c(=O)n(C3CC3)c(=O)c3c(Nc4ccc(I)cc4F)n(C)c(=O)c(C)c32)c1`, the Potency in test [11] was 2.3 µM (active). Moreover, the Potency result in test [5], in test [6], in test [7], in [8] and in test [9] was “inactive” each time.
For the compound `OC[C@H]1O[C@@H](OCCc2ccc(O)cc2)[C@H](O)[C@@H](O)[C@H]1O`, the compound was classed as inactive in [12] and in [14]. Further, the Potency result in test [13] is “inactive”.
As to `O=C(O)c1ccc(O)c2ncc(N3CCOCC3)cc12`, the Potency entry in test [5] is “inactive”.
As for `COc1ccc(CCN(C)CCCOc2ccc(S(=O)(=O)c3[nH]c4ccccc4c3C(C)C)cc2)cc1OC`, in [5], the Potency entry was “inactive”.
Still for that read-out and setting: the entry for `C[C@]12CC[C@@H]3c4ccc(O)cc4CC[C@H]3[C@H]1[C@@H](O)[C@@H](O)[C@H]2O` is “inactive”.
Take `CC[C@H](C=C[C@@H](C)[C@H]1CC[C@H]2[C@@H]3CC=C4C[C@@H](O)CC[C@]4(C)[C@@H]3CC[C@]12C)C(C)C`: the Potency result in test [5] was “inactive”.
For `CCCCCCCCCCCCCCCC(=O)O[C@H]1[C@@H](O)[C@@H](O)[C@@H]([C@H](NC(=O)[C@@H]2C[C@@H](CCC)CN2C)[C@H](C)Cl)O[C@@H]1SC`, the Potency result in test [5] is “inactive”.
`CC(C)(CO)[C@@H](O)C(=O)NCCC(=O)O`: the call in test [15] and in test [16] was inactive. In addition, the Potency entry in test [5] and in test [6] was “inactive” in each case.
